Test results as given in paper PMC12820563, “FoxP3 forms a head-to-head dimer in vivo and stabilizes its multimerization on adjacent microsatellites”.
Whole data set: some 16,000 sequences, median “rpm ratio (pull-down/input)” near 0.94, cut for the highest 2% near 1.7. The full list was thinned out, with the highest values kept by preference.

biological target: T1, MBP-FoxP1dN (Mus musculus, UniProt P58462 326-579); experiment: PD-seq (MBP pull-down with sequencing); 20 mM Tris-HCl pH 7.5, 100 mM NaCl, 1.5 mM MgCl2, 0.4 uM protein, 0.1 uM dsDNA library, 30 min, room temperature, amylose pull-down; high values mean tight binding; conditions: protein: recombinant; tags: His6-MBP; chain copies: 2; dsDNA, one strand shown
T1 sequence: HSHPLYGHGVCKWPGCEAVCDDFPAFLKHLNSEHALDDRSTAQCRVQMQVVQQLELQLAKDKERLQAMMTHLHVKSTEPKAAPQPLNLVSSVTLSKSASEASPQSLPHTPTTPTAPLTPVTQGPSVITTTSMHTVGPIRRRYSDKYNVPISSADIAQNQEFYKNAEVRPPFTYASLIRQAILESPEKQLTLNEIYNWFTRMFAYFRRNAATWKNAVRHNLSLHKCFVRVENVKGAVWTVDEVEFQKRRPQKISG
Summary of the method: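 Binding is reads-per-million enrichment of pull-down over input, with replicates pooled. It comes from 30 min room-temperature incubation in Tris pH 7.5 buffer with NaCl and MgCl2 of 0.4 µM His6-MBP-tagged, N-terminally truncated mouse FoxP3 or FoxP1 fragment from E. coli with 0.1 µM Klenow-filled degenerate double-stranded DNA library, followed by amylose resin capture, three washes and Illumina sequencing of the released DNA.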

Sequence	binding signal
GATGATTGTTCTCCCAGCTGATGAATTGTGTTCTTCGAGTAAACAAATTTTCCTAATCTTTCTGTTCAAGCGCCATCTAC	1.33 RPM ratio (pull-down/input)
GATGATTGTTCTCCCAGCTGATGAATTTATTTGTTCGAGTAAACAAATTTTCCTAATCTTTCTGTTCAAGCGCCATCTAC	2.15 RPM ratio (pull-down/input)
GATGATTGTTCTCCCAGCTGATGAATTCGTTGGGTCGAGTAAACAAATTTTCCTAATCTTTCTGTTCAAGCGCCATCTAC	0.781 RPM ratio (pull-down/input)
GATGATTGTTCTCCCAGCTGATGAATTGAAATTATCGAGTAAACAAATTTTCCTAATCTTTCTGTTCAAGCGCCATCTAC	1.01 RPM ratio (pull-down/input)
GATGATTGTTCTCCCAGCTGATGAATTTGAATTATCGAGTAAACAAATTTTCCTAATCTTTCTGTTCAAGCGCCATCTAC	0.969 RPM ratio (pull-down/input)
GATGATTGTTCTCCCAGCTGATGAATTATGAGTCTCGAGTAAACAAATTTTCCTAATCTTTCTGTTCAAGCGCCATCTAC	0.886 RPM ratio (pull-down/input)
GATGATTGTTCTCCCAGCTGATGAATTGCCCCCATCGAGTAAACAAATTTTCCTAATCTTTCTGTTCAAGCGCCATCTAC	0.972 RPM ratio (pull-down/input)
GATGATTGTTCTCCCAGCTGATGAATTTTATATTTCGAGTAAACAAATTTTCCTAATCTTTCTGTTCAAGCGCCATCTAC	1.07 RPM ratio (pull-down/input)
GATGATTGTTCTCCCAGCTGATGAATTTGTTTCCTCGAGTAAACAAATTTTCCTAATCTTTCTGTTCAAGCGCCATCTAC	1.49 RPM ratio (pull-down/input)
GATGATTGTTCTCCCAGCTGATGAATTTGCTTTTTCGAGTAAACAAATTTTCCTAATCTTTCTGTTCAAGCGCCATCTAC	1.21 RPM ratio (pull-down/input)
GATGATTGTTCTCCCAGCTGATGAATTAGACGCGTCGAGTAAACAAATTTTCCTAATCTTTCTGTTCAAGCGCCATCTAC	0.99 RPM ratio (pull-down/input)
GATGATTGTTCTCCCAGCTGATGAATTCTTCCAATCGAGTAAACAAATTTTCCTAATCTTTCTGTTCAAGCGCCATCTAC	0.955 RPM ratio (pull-down/input)
GATGATTGTTCTCCCAGCTGATGAATTGTTTTCTTCGAGTAAACAAATTTTCCTAATCTTTCTGTTCAAGCGCCATCTAC	2.03 RPM ratio (pull-down/input)
GATGATTGTTCTCCCAGCTGATGAATTGCATTTTTCGAGTAAACAAATTTTCCTAATCTTTCTGTTCAAGCGCCATCTAC	1.69 RPM ratio (pull-down/input)
GATGATTGTTCTCCCAGCTGATGAATTTCGCATGTCGAGTAAACAAATTTTCCTAATCTTTCTGTTCAAGCGCCATCTAC	0.944 RPM ratio (pull-down/input)
GATGATTGTTCTCCCAGCTGATGAATTTGACCGATCGAGTAAACAAATTTTCCTAATCTTTCTGTTCAAGCGCCATCTAC	0.841 RPM ratio (pull-down/input)
GATGATTGTTCTCCCAGCTGATGAATTTTATTACTCGAGTAAACAAATTTTCCTAATCTTTCTGTTCAAGCGCCATCTAC	1.01 RPM ratio (pull-down/input)

Sequence	binding signal
GATGATTGTTCTCCCAGCTGATGAATTTACTTCTTCGAGTAAACAAATTTTCCTAATCTTTCTGTTCAAGCGCCATCTAC	1.33 RPM ratio (pull-down/input)
GATGATTGTTCTCCCAGCTGATGAATTGTGGTTATCGAGTAAACAAATTTTCCTAATCTTTCTGTTCAAGCGCCATCTAC	1.27 RPM ratio (pull-down/input)
GATGATTGTTCTCCCAGCTGATGAATTAATCAACTCGAGTAAACAAATTTTCCTAATCTTTCTGTTCAAGCGCCATCTAC	1.1 RPM ratio (pull-down/input)
GATGATTGTTCTCCCAGCTGATGAATTATGGCGATCGAGTAAACAAATTTTCCTAATCTTTCTGTTCAAGCGCCATCTAC	0.99 RPM ratio (pull-down/input)
GATGATTGTTCTCCCAGCTGATGAATTACTATTATCGAGTAAACAAATTTTCCTAATCTTTCTGTTCAAGCGCCATCTAC	1.87 RPM ratio (pull-down/input)
GATGATTGTTCTCCCAGCTGATGAATTGTTGTCTTCGAGTAAACAAATTTTCCTAATCTTTCTGTTCAAGCGCCATCTAC	2.29 RPM ratio (pull-down/input)
GATGATTGTTCTCCCAGCTGATGAATTGAGTTCGTCGAGTAAACAAATTTTCCTAATCTTTCTGTTCAAGCGCCATCTAC	0.82 RPM ratio (pull-down/input)
GATGATTGTTCTCCCAGCTGATGAATTCATCCACTCGAGTAAACAAATTTTCCTAATCTTTCTGTTCAAGCGCCATCTAC	0.832 RPM ratio (pull-down/input)
GATGATTGTTCTCCCAGCTGATGAATTCGATCCGTCGAGTAAACAAATTTTCCTAATCTTTCTGTTCAAGCGCCATCTAC	0.886 RPM ratio (pull-down/input)
GATGATTGTTCTCCCAGCTGATGAATTCTCCCTCTCGAGTAAACAAATTTTCCTAATCTTTCTGTTCAAGCGCCATCTAC	0.869 RPM ratio (pull-down/input)
GATGATTGTTCTCCCAGCTGATGAATTATCAATATCGAGTAAACAAATTTTCCTAATCTTTCTGTTCAAGCGCCATCTAC	1.96 RPM ratio (pull-down/input)
GATGATTGTTCTCCCAGCTGATGAATTAAAGCAATCGAGTAAACAAATTTTCCTAATCTTTCTGTTCAAGCGCCATCTAC	1.32 RPM ratio (pull-down/input)
GATGATTGTTCTCCCAGCTGATGAATTTCTCTAGTCGAGTAAACAAATTTTCCTAATCTTTCTGTTCAAGCGCCATCTAC	0.844 RPM ratio (pull-down/input)
GATGATTGTTCTCCCAGCTGATGAATTTTATACGTCGAGTAAACAAATTTTCCTAATCTTTCTGTTCAAGCGCCATCTAC	0.957 RPM ratio (pull-down/input)
GATGATTGTTCTCCCAGCTGATGAATTACTCGTCTCGAGTAAACAAATTTTCCTAATCTTTCTGTTCAAGCGCCATCTAC	0.904 RPM ratio (pull-down/input)
GATGATTGTTCTCCCAGCTGATGAATTACATTCCTCGAGTAAACAAATTTTCCTAATCTTTCTGTTCAAGCGCCATCTAC	1.2 RPM ratio (pull-down/input)
